# Source: PubChem BioAssay AID492998 (Southern Research Specialized Biocontainment Screening …, 2010)
# Hit rate of the full screen: of about 2,300 compounds, about 550 (24%) were called active. A selection follows. Potency and affinity values are given separately. Values without a mark were called inactive. How the calls were made is not given here.
# Assay: Vero E6 cell cytotoxicity, dose response, cytotoxicity control for non-replicating M. tuberculosis project, secondary assay (AID 492998);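 further: 100% = vehicle-treated cells and 0% = background wells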
# Settings: series mostly up to 20 µM; viability: at the top concentration
row,SMILES,viability [%]
1,Cn1c(=O)c2c(=O)cc(NNC(=O)CC#N)[nH]c2n(C)c1=O,110
2,COC(=O)COc1ccc(S(=O)(=O)NCc2ccc3c(c2)OCO3)cc1,106
3,COc1ccc(NCC(=O)N2CCCC2)cc1Cl,119
4,CC1CCc2c(sc3nc(CSc4ncn[nH]4)[nH]c(=O)c23)C1 (configuration not stated),89.9
5,CCOC(=O)COc1ccc2c(=O)c(-c3ccccc3)coc2c1,103
6,C=CCN1C(=O)C2(NNc3ccccc3O2)c2ccccc21 (configuration not stated),82
7,Cc1ccc2c(c1)C(=O)C(=O)N2CCCOc1ccccc1,96.2
8,O=C(c1ccccc1)n1c(=O)c(F)cn(COCCBr)c1=O,108
9,Cc1cc(C)cc(NC(=O)CCc2ccc(C)o2)c1,97
10,CCc1ccc(N=CC2=C(O)CC(c3ccco3)CC2=O)cc1 (configuration not stated),95.6
11,C/C(=N/NC(=O)c1ccco1)c1ccc(Br)s1,90.8
12,Cc1ccc(/C=C2\SC(=S)N(C3CCS(=O)(=O)C3)C2=O)o1 (configuration not stated),89.5
13,COC(=O)c1ccc(CO/N=C/c2ccc(OC)cc2)o1,99.9
14,CCOC(=O)COc1ccc(C(=O)NC2CCCCC2)cc1,103
15,O=[N+]([O-])c1ccc2nc(SCc3cn4cc(Cl)ccc4n3)[nH]c2c1,91.4
16,Cc1nc2ccc(Cl)cc2nc(C)/c1=N\O,88.4
17,O=c1c2cc(Cl)ccc2nc(-c2ccccc2Cl)n1O,103
18,O=C(Oc1cccc([N+](=O)[O-])c1)c1ccc2c(=O)n3c(nc2c1)CCC3,96.2
19,N/C(=N\OC(=O)c1cccc(Br)c1)c1ccc([N+](=O)[O-])cc1,98.3
20,O=c1c2c([N+](=O)[O-])cc([N+](=O)[O-])cc2sn1-c1ccc(Br)cc1,77
21,CCOC(=O)c1cn(Cc2cccc(Cl)c2)nn1,97.6
22,O=C(O)c1ccccc1C(=O)NNc1ccc(Cl)cc1,104
23,CCCCCC1CC(CC(=O)NC(=S)Nc2ccc([N+](=O)[O-])cc2)C(=O)O1 (configuration not stated),104
24,Cc1c(Cl)cccc1NC(=O)C1COc2ccccc2O1 (configuration not stated),99.6
25,CCOC(=O)NC(=O)COC(=O)CCCSc1nc2ccccc2s1,104
26,Cn1ccsc1=NC(=O)c1ccccc1F,97.6

row,SMILES,viability [%]
1,CCc1ccc(C(=O)NC2CCCCC2)s1,98.3
2,Cc1ccc(Sc2ccc(C=C3C(=O)N(C)C(=O)N(C)C3=O)o2)cc1,93
3,Cc1cc(C(=O)NNc2cc(Cl)ccc2Cl)no1,94.2
4,CC(C)(C)OC(=O)NCCC(=O)Oc1ccc2ccc(=O)oc2c1,93.9
5,COC(=O)[C@@H](NC(=O)c1cc(COc2cncc(Cl)c2)on1)c1ccccc1,103
6,Cc1ccc(NC(=O)CN(C)CC(=O)Nc2ccc(F)c(Cl)c2)cc1,101
7,NCCNc1ccc([N+](=O)[O-])c2cccnc12,96.2
8,O=[N+]([O-])c1cnc(Nc2ccc(Cl)cn2)c([N+](=O)[O-])c1,82.3
9,CCOC(=O)COc1cc([N+](=O)[O-])cc2cccnc12,104
10,O=C1c2cccc3cc([N+](=O)[O-])cc(c23)C(=O)N1c1ccccc1O,91.5
11,Fc1ccc(N2CCN(Cc3nnc(-c4ccccc4)o3)CC2)cc1,119
12,Cc1occc1-c1nnc(-c2cc([N+](=O)[O-])cc([N+](=O)[O-])c2)o1,90.4
13,S=C(Nc1ccc2c(c1)OCO2)Nc1ccc2c(c1)OCO2,83.2
14,CCOC(=O)c1cc(-c2csc(COc3ccccc3)n2)on1,102
15,CC(=O)N1CCC(=NNC(=O)c2cccs2)CC1,99.7
16,NC1CCN(c2c(F)cc3c(=O)c(C(=O)O)cn(C4CC4)c3c2Cl)C1 (configuration not stated),102
17,Cc1ccc2cc3c(nc2c1)OCC3,99.3
18,O=C(Nc1nccs1)c1cc2cc(Cl)ccc2oc1=O,109
19,O=C(NNc1ccc([N+](=O)[O-])cc1)C1CC2CCCC(C1)C2=O (configuration not stated),101
20,COCC(=O)Nc1ccccc1NC(C)=O,94.4
21,CCOc1ccc(OCc2ccc(C(=O)OCc3ccccn3)o2)cc1,103
22,CCOc1cc(/C=N/NC(=O)c2ccccn2)ccc1OC(=O)c1cccs1,111
23,O=C(OCc1ccc(Cl)c(Cl)c1)c1ccccn1,115
24,COC(=O)c1ccc(COC(=O)c2ccccn2)cc1,102
25,Cc1ccccc1NC(=O)C1COc2ccccc2O1 (configuration not stated),91.7
26,O=C(OCc1ccccn1)c1ccc(COc2ccccc2Cl)o1,80.2

row,SMILES,viability [%]
1,Nc1ccc2cc(Br)ccc2c1,81.7
2,N#CC(C(=O)NCc1ccco1)c1nc2ccccc2nc1N1CCOCC1 (configuration not stated),89.9
3,Cc1c([N+](=O)[O-])cnc(Sc2ccccc2)c1[N+](=O)[O-],77.3
4,Nc1ncnc(Oc2cccc3cccnc23)c1[N+](=O)[O-],88.1
5,O=C(NNC(=O)c1ccccc1F)c1ccc(-c2ccc(Cl)cc2)o1,100
6,Cn1cccc1/C=N/NC(=O)c1ccco1,98
7,C=CCNc1nc(C(=O)OCC(=O)c2cccc(Br)c2)cs1,101
8,Cc1ccc(C(=O)CCNc2ccc(Br)cc2)o1,86.6
9,O=C(CCNc1cccc(Cl)c1)c1cccs1,84.5
10,O=C(CCNc1ccc(Cl)c(C(F)(F)F)c1)c1ccco1,76.2
11,COc1ccc(C(=O)CCNc2ccc(F)cc2)cc1,103
12,O=C(COC(=O)c1ccc(O)cc1O)c1ccc2c(c1)OCO2,110
13,O=C(CCN1CCC(c2cccs2)=N1)c1cccs1,117
14,C/C(=N\Nc1ccc(Cl)cc1)c1c(O)cc(C)oc1=O,102
15,CSc1ccc(N=Nc2c(C)[nH]n(C)c2=O)cc1,97
16,Cc1ccc(N=Nc2c(C)[nH]n(C(N)=S)c2=O)cc1,85.3
17,Cn1nnnc1N=N/C(=N/Nc1ccccc1)c1ccccc1,80.9
18,CC(NC(=O)c1cc2ccccc2oc1=O)c1ccccc1 (configuration not stated),98.7
19,CCCCOC(=O)c1ccc(NC(=O)C2CCCO2)cc1 (configuration not stated),85.9
20,Cc1cccc(OCC(=O)NNC(=O)c2cc3ccccc3oc2=O)c1,104
21,O=C(COc1ccc2ccccc2c1)N/N=C/c1ccccn1,103
22,O=C(COC(=O)CCC(=O)c1ccc(F)cc1)Nc1ccccc1,101
23,CC(=O)OCCN(C)c1cc(SC(C)C)c2nonc2c1[N+](=O)[O-],101
24,CC(=O)OCCNc1cc(SCc2ccco2)c2nonc2c1[N+](=O)[O-],98.7
25,C/C(Cn1nnc([N+](=O)[O-])n1)=N\NC(=O)c1ccncc1,93.6
